Drawing on PubChem BioAssay (NCI), this text covers growth for eight molecules.

Molecules are shown by their SMILES. Compounds without any hit were thinned out: in the full panel of roughly 83,000, 20% have a hit.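 How to read the values: 0–100, growth inhibition (40 = 60% inhibited); 0, no net growth; -100 to 0, cell death (-40 = 40% of starting cells died; -100 = all dead).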 Unmarked numbers belong to inactive results. Calls of active or inactive are those of the source. The calls were made as follows: active = growth percent below 10; inactive = the rest.

Test systems include NCI-H23 lung; NCI-H226 lung; NCI-H322M lung; HOP-62 NSCLC; NCI-H460 lung; HOP-92 NSCLC; NCI-H522 lung; A549/ATCC NSCLC; 786-0 renal; COLO 205 colon; DU-145 prostate; K-562 leukemia; MALME-3M melanoma; MDA-MB-231 breast; RXF 393 renal; SF-268 CNS; SF-295 CNS; SF-539 CNS; UACC-257 melanoma; M14 melanoma.
What all share (assay): NCI-60 one-dose screen, 48 h (100 = growth as untreated, 0 = no growth, -100 = all killed)
Holding throughout (conditions): 10 µM unless noted

Turning to `COc1ccc(Nc2ncccc2C(=O)NCc2cn(Cc3cccc(Oc4ccccc4)c3)nn2)cc1`, the growth is 54.6% in the test with NCI-H23 lung; 71.7% in the test on NCI-H226 lung; 46.1% in the test on NCI-H322M lung; 51.2% in the test on HOP-62 NSCLC; 22.3% in the test with NCI-H460 lung; 68.5% in the test with HOP-92 NSCLC. In addition, the growth with NCI-H522 lung is 26.1%; in the test with A549/ATCC NSCLC, 49.2%; in the test on 786-0 renal it was 51.3%; with COLO 205 colon it was 43.9%; in the test on DU-145 prostate, 46.1%; with K-562 leukemia, 33.6%. For the same molecule, the growth is 41.4% with MALME-3M melanoma; 52% in the test with MDA-MB-231 breast; 46% in the test with RXF 393 renal; 50% with SF-268 CNS; 33.7% in the test with SF-295 CNS; 33.6% in the test with SF-539 CNS. Besides, the growth with UACC-257 melanoma is 88.8%; in the test on M14 melanoma, 38.7%.

In the case of `CCOC(=O)NNC(=S)Nc1ccccc1`, the growth was 99.5% in the test with NCI-H23 lung; 103% in the test on NCI-H226 lung; 102% in the test on NCI-H322M lung; 102% in the test on HOP-62 NSCLC; 108% in the test on NCI-H460 lung; 93.5% in the test on HOP-92 NSCLC. In addition, the growth is 100% in the test on NCI-H522 lung; 96.3% in the test on A549/ATCC NSCLC; 103% in the test with 786-0 renal; 131% in the test with COLO 205 colon; 118% in the test with DU-145 prostate; 113% in the test with K-562 leukemia. The growth with MALME-3M melanoma was 110%; with MDA-MB-231 breast, 115%; with RXF 393 renal, 113%; in the test with SF-268 CNS, 103%; in the test on SF-295 CNS, 102%; in the test on SF-539 CNS, 98.9%. Moreover, the figures for the growth with UACC-257 melanoma and with M14 melanoma were 102% and 108%, respectively.

In the case of `CCN(CC)CCC(CNc1c2ccc(Cl)cc2nc2ccc(OC)cc12)c1ccccc1` (stereo not given), the growth with NCI-H23 lung is 34.1%; in the test with NCI-H226 lung, 13.9%; with NCI-H322M lung, 17.5%; in the test on HOP-62 NSCLC it was -49.8% (active); in the test with NCI-H460 lung, -39.6% (active); in the test on HOP-92 NSCLC it was -1.53% (active). For the same molecule, the growth with NCI-H522 lung is -81% (active); with A549/ATCC NSCLC, -62.4% (active); with 786-0 renal, -85% (active); in the test with COLO 205 colon it was -91.9% (active); in the test with DU-145 prostate it was -23.3% (active); in the test on K-562 leukemia, -21.8% (active). For the same molecule, the growth is -85.1% (active) in the test on MALME-3M melanoma; -46.1% (active) in the test on MDA-MB-231 breast; -97.7% (active) in the test with RXF 393 renal; 8.46% (active) in the test on SF-268 CNS; -33.2% (active) in the test with SF-295 CNS; -79.6% (active) in the test on SF-539 CNS. Also, the growth with UACC-257 melanoma is -91.1% (active); in the test on M14 melanoma, -87.9% (active).

With `O=C(C1=Cc2cc3ccccc3n2Cc2cnnn21)c1ccccc1`, the growth with NCI-H23 lung is 73.6%; in the test on NCI-H226 lung, 78.1%; with NCI-H322M lung, 80.6%; in the test with HOP-62 NSCLC, 39.2%; with NCI-H460 lung, 30.9%; with HOP-92 NSCLC, 55.1%. Also, the growth was 9.68% (active) in the test with NCI-H522 lung; 58.5% in the test on A549/ATCC NSCLC; 69.1% in the test on 786-0 renal; 58.8% in the test on COLO 205 colon; 85.6% with DU-145 prostate; 21.4% with K-562 leukemia. Moreover, the growth is 76.9% with MALME-3M melanoma; 54.3% with MDA-MB-231 breast; 54.6% in the test with RXF 393 renal; 58.8% with SF-268 CNS; 56.3% in the test with SF-295 CNS; 57.8% with SF-539 CNS. Also, the growth in the test with UACC-257 melanoma is 74.6%; in the test on M14 melanoma it was 22.2%.

As for `COc1ccc(-c2nc(-c3nc4cc(C)c(C)cc4[nH]3)cc3c2[nH]c2ccccc23)cc1`, the growth with NCI-H23 lung is 60.1%; with NCI-H226 lung, 95.8%; in the test with NCI-H322M lung, 84%; with HOP-62 NSCLC, 58.4%; with NCI-H460 lung, 42.2%; with HOP-92 NSCLC, 52.3%. The growth was 72.5% in the test with NCI-H522 lung; 43.2% with A549/ATCC NSCLC; 6.87% (active) in the test on 786-0 renal; 41.9% with COLO 205 colon; 84.7% with DU-145 prostate; 11.4% with K-562 leukemia. Also, the growth with MALME-3M melanoma is 73.1%; in the test on MDA-MB-231 breast, -49.5% (active); with RXF 393 renal it was -63.8% (active); in the test with SF-268 CNS, 80.5%; in the test on SF-295 CNS, 25.4%; with SF-539 CNS, 5.88% (active). Further, the values for the growth in the test on UACC-257 melanoma and in the test with M14 melanoma were 89.1% and 70.2%, respectively.

For `N[C@@H]1CCN(C(=O)c2cc3cc(Cl)c(F)c(F)c3[nH]2)C1`, the growth is 92.8% in the test with NCI-H23 lung; 75% with NCI-H226 lung; 87.1% in the test on NCI-H322M lung; 84.4% in the test on HOP-62 NSCLC; 99.8% in the test with NCI-H460 lung; 74.1% in the test with HOP-92 NSCLC. In addition, the growth in the test on NCI-H522 lung was 80.1%; in the test on A549/ATCC NSCLC it was 93.6%; in the test on 786-0 renal it was 86.6%; in the test with COLO 205 colon it was 110%; in the test with DU-145 prostate, 102%; in the test with K-562 leukemia, 83.4%. Also, the growth in the test on MALME-3M melanoma is 97.8%; in the test with MDA-MB-231 breast, 79.6%; in the test with RXF 393 renal it was 87.1%; with SF-268 CNS, 79.8%; with SF-295 CNS, 94.9%; in the test on SF-539 CNS, 86.8%. For the same molecule, the growth in the test with UACC-257 melanoma was 99.7%; in the test on M14 melanoma, 89.8%.

With `c1cc(C2=N[C@@H]3c4ccccc4C[C@@H]3O2)nc(C2=N[C@@H]3c4ccccc4C[C@@H]3O2)c1`, the growth with NCI-H23 lung was 98.1%; in the test with NCI-H226 lung, 101%; in the test on NCI-H322M lung, 107%; with HOP-62 NSCLC it was 100%; with NCI-H460 lung, 109%; in the test on HOP-92 NSCLC, 101%. In addition, the growth in the test with NCI-H522 lung was 93.1%; in the test with A549/ATCC NSCLC, 104%; with 786-0 renal it was 98.8%; in the test on COLO 205 colon, 106%; in the test on DU-145 prostate, 104%; in the test with K-562 leukemia, 102%. Moreover, the growth with MALME-3M melanoma is 103%; with MDA-MB-231 breast, 105%; in the test with RXF 393 renal it was 105%; in the test on SF-268 CNS, 97.1%; in the test on SF-295 CNS, 86.9%; in the test on SF-539 CNS it was 97%. Besides, the results for the growth with UACC-257 melanoma and with M14 melanoma were 107% and 99.4%, respectively.

For the molecule `Clc1cc(Cl)cc(-c2ccc(-c3ccc(/C=N/NC4=NCCN4)cc3)s2)c1`, the growth was 39.1% in the test with NCI-H23 lung; 85.1% in the test on NCI-H226 lung; 98.3% in the test on NCI-H322M lung; 71% in the test on HOP-62 NSCLC; 4.5% (active) with NCI-H460 lung; 38.9% in the test with HOP-92 NSCLC. The growth was 71.4% in the test with NCI-H522 lung; -22.4% (active) in the test with A549/ATCC NSCLC; 75.8% in the test with 786-0 renal; -17.1% (active) in the test with COLO 205 colon; 23.4% in the test with DU-145 prostate; -1.14% (active) in the test on K-562 leukemia. Besides, the growth is 98.3% with MALME-3M melanoma; 61.5% in the test with MDA-MB-231 breast; 60.6% in the test on RXF 393 renal; 76.2% with SF-268 CNS; 93.7% in the test on SF-295 CNS; 84% with SF-539 CNS. For the same molecule, the figures for the growth in the test on UACC-257 melanoma and in the test on M14 melanoma were 103% and 94.4%, respectively.
